# Screen size: about 1,500 compounds; about 890 (59%) were called active. The set was probably picked from earlier hits. A selection follows. Potency and affinity values are given separately. Values without a mark were called inactive.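 Rule for the calls: active = inhibition of the choline-evoked signal at any tested dose together with a fitted dose-response curve; inactive = no inhibition at any dose or no curve.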
# Molecular target: High affinity choline transporter 1 (Homo sapiens) (UniProt Q9GZV3)
# Experiment: CHT inhibitors, dose response, cell-based, 5-point CRC, membrane potential dye (AID 504840);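 note: 0% = buffer-only response and 100% = EC90 choline response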
# Conditions: HEK293-CHT, choline-induced depolarization, CHT with LV-to-AA double alanine mutation; series mostly up to 37 µM; inhibition: at the top concentration
# High affinity choline transporter 1 (Homo sapiens), sequence (Q9GZV3 whole entry, looked up): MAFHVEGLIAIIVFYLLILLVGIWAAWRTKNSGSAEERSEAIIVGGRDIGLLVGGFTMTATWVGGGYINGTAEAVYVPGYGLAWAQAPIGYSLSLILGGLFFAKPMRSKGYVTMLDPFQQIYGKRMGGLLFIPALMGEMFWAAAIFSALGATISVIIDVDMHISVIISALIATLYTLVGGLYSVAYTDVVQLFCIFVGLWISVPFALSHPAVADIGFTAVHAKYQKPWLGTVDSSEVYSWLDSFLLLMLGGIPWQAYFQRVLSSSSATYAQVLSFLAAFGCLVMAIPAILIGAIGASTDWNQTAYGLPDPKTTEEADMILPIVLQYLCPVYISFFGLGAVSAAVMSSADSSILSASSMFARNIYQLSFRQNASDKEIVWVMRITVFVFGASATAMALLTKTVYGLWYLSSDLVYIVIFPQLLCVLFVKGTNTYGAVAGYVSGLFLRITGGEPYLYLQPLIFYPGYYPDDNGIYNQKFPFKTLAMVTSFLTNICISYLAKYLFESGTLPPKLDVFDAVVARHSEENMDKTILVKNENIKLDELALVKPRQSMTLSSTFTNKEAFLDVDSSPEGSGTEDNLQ
row,SMILES,inhibition
1,COc1ccc(Nc2nc3ccccc3n2C)cc1,50.8%
2,S=C(NCc1ccccn1)Nc1ccc(Cl)cc1Cl,33.7%
3,O=C(Nc1ccc(Br)cc1Cl)Nn1cnnc1,45.4%
4,COc1ccc(CN(C(=O)c2cccs2)C(C(=O)NC2CCCCC2)c2ccc3ncccc3c2)cc1 (stereo not drawn),63%
5,O=C(NCCc1ccc2c(c1)OCCO2)c1cc2ccccc2o1,39.6%
6,COc1ccc(CN(C(=O)c2ccc3c(c2)OCCO3)C(C(=O)NC2CCCCC2)c2ccc3ncccc3c2)cc1 (stereo not drawn),76.3%
7,O=C(NC1CCCCC1)C(c1ccc2ncccc2c1)N(Cc1ccc(F)cc1)C(=O)c1ccc2c(c1)OCCO2 (stereo not drawn),42.8%
8,NC1=NC2(CCCCCC2)n2c(nc3ccccc32)N1,81.2%
9,Cc1ccc(-c2csc3ncn(CC#N)c(=O)c23)cc1,39.8%
10,CC1=C(C(=O)Nc2cccc(C(=O)NC3CCCC(C)C3C)c2)SCCO1 (stereo not drawn),47.5%
11,Cc1ccc(NNC(=O)c2cccs2)cc1Cl,54.2%
12,Cc1ccc(Nc2cc(C(=O)NCCCN3CCOCC3)c3ccccc3n2)cc1C,52.7%
13,CCNc1nc2[nH]c(=O)c3c(c2s1)OC(N)=C(C#N)C3c1ccc(C)cc1 (stereo not drawn),46.1%
14,Cc1noc(C)c1COC(=O)c1ccc(F)c(S(=O)(=O)N2CCCCC2)c1,32.3%
15,CCc1nnc(NC(=O)c2cc(S(=O)(=O)N(CC)CC)ccc2Cl)s1,49.4%
16,CC[N+]1(CC)CC2=Cc3c(ccc4ccccc34)CC2C1 (stereo not drawn),54.8%
17,O=C(CN1CCN(Cc2ccc(Cl)cc2)CC1)N1CCc2ccccc21,43%
18,Cc1ccc(-c2noc(CNc3ccccc3)n2)cc1,48.7%
19,CCc1ccc(NCc2nc(-c3ccccc3)no2)cc1,39.8%
20,O=C(CCCN1C(=O)CSc2ncccc21)N1CCN(c2cccc(C(F)(F)F)c2)CC1,88.7%
21,COC(=O)c1ccc(C(=O)N2CCCC(Nc3ccc(C(C)C)cc3)C2)nc1 (stereo not drawn),38.6%
22,CC(C)c1cc(C(=O)N2CCCC(CCC(=O)N3CCN(c4ccccn4)CC3)C2)no1 (stereo not drawn),43.1%

row,SMILES,inhibition
1,O=C(c1cc(COc2ccc(F)cc2Cl)on1)N1CCC(c2ccncc2)CC1,57.7%
2,CCN(Cc1ccncc1)C(=O)c1cc(COc2c(C)cccc2C)on1,45.7%
3,CC(C)n1cnc2c(N(C)c3cccc(Cl)c3)nc(N(CCO)CCO)nc21,53.9%
4,N#C/C(=N\Nc1ccc([N+](=O)[O-])cc1)C(N)=S,130%
5,N#C/C(=N\Nc1ccc(F)cc1)C(=O)C1CC1,29.1%
6,CC(NC(=O)C1c2ccccc2Oc2ccccc21)C1CCCO1 (stereo not drawn),-6.34%
7,CN(Cc1ccccc1)c1ccc(C(CC(N)=O)NC(=O)c2ccc(Br)cc2)cc1[N+](=O)[O-] (stereo not drawn),38.3%
8,O=C(O)c1ccc(N2C(=O)CSC2=S)cc1,19%
9,O=C(CCC(=O)N1CCN(c2ccccc2F)CC1)N1CCN(c2ccc(F)cc2)CC1,19.3%
10,Cc1ccc(Cl)cc1N1CCN(C(=O)Cc2c(C(=O)O)[nH]c3ccc(Cl)cc23)CC1,49.7%
11,CCC(=O)Nc1cc(Cl)ccc1N1CCN(C(=O)CC)CC1,26.7%
12,NC(N)=N/N=C/c1ccc(Cl)c(Cl)c1,56.4%
13,O=C1OCCC1Sc1nc(-c2ccccc2)cs1 (stereo not drawn),55.7%
14,Cc1csc(C(C#N)C(=O)c2cc3ccccc3o2)n1 (stereo not drawn),24.7%
15,CC(C)n1c(=S)[nH]c2cc(C(F)(F)F)ccc21,44.1%
16,CCCCNS(=O)(=O)c1ccc(NC(=O)c2c(-c3ccccc3Cl)noc2C)cc1,29.5%
17,Cc1noc(NC(=O)c2c(-c3c(Cl)cccc3Cl)noc2C)c1[N+](=O)[O-],39.3%
18,Cc1cc(C)cc(OCC(O)CN2CCC(CN3C(=O)c4cccc5cccc(c45)C3=O)CC2)c1 (stereo not drawn),36.8%
19,OCC1OC(n2cnc3c(NC4CCCCC4)ncnc32)C(O)C1O (stereo not drawn),46.6%
20,CC(=O)c1ccc(Nc2nc(NCCO)nc(OC(C(F)(F)F)C(F)(F)F)n2)cc1,23.8%
21,CC1CCN(CCCNC(=O)CN2C(=O)CSc3ccc(S(=O)(=O)N4CCCCC4)cc32)CC1,53.7%
22,CCCCN(C)CCNC(=O)CN1C(=O)CSc2ccc(S(=O)(=O)N3CCCC3)cc21,52.2%

row,SMILES,inhibition
1,Cc1ccc(-c2csc3ncnc(N4CCN(C)CC4)c23)cc1C,53.4%
2,Cc1ccc(-c2csc3ncnc(-n4nnc5ccccc54)c23)cc1,57.5%
3,Cc1ccc(-c2csc3ncnc(-n4cnc5ccccc54)c23)cc1,85%
4,O=C(O)CCN1C(=O)CC(N2C(=O)/C(=C/c3ccc(Cl)cc3)SC2=S)C1=O (stereo not drawn),49.9%
5,COc1ccc(-c2csc3ncnc(NCCCO)c23)cc1,52.9%
6,CCCNC(=O)N1CCCC(C(=O)c2cccc(Cl)c2)C1 (stereo not drawn),6.87%
7,CCOC(=O)Cc1csc(N/C(=N/S(=O)(=O)c2ccc(F)cc2F)c2ccccc2)n1,11%
8,Cc1cc(O)ccc1NS(=O)(=O)c1ccc2c3c(cccc13)C(=O)N2,38.9%
9,CC1Cc2ccccc2N1C(=O)COC(=O)c1ccc(O)cc1 (stereo not drawn),24.7%
10,CC[C@H](CO)Nc1nc(Nc2cccc(Cl)c2)c2ncn(C(C)C)c2n1,33.4%
11,COc1cc2c(cc1OC)/C(=C/C(=O)c1ccccc1F)NCC2,49.9%
12,CCCCCn1c(=O)c(F)cn(Cc2ccc(OC)c([N+](=O)[O-])c2)c1=O,58.7%
13,Cn1c(-c2ccccc2)cnc1SCc1nc2ccccc2c(=O)[nH]1,30.3%
14,N#Cc1ccccc1COC(=O)c1cccnc1N,41.7%
15,CC1=C(C(=O)NC(C)C)C2(CCC(C)CC2)OC1=O (stereo not drawn),-0.294%
16,COc1ccc(/C=C2/SC(=S)N(NS(=O)(=O)c3ccccc3)C2=O)cc1,41.8%
17,COc1cc(C=O)ccc1OCCOCCOc1ccccc1Cl,22.1%
18,CCOc1ccc(/C=C2\SC(=S)N(NS(=O)(=O)c3ccc(C)cc3)C2=O)cc1OC,72.1%
19,O=C1/C(=C/c2ccc(F)cc2)SC(=S)N1NS(=O)(=O)c1ccccc1,40.3%
20,Cc1ccc(C(=O)Nc2cccc(C(F)(F)F)c2)cc1NC(=O)c1csc(-c2ccncc2)n1,21.5%
21,Cc1ccc(NC(=O)COC(=O)CN2C(=O)COc3ccccc32)cc1,56.4%
22,CCOc1ncccc1C(=O)NCC1COc2ccccc2O1 (stereo not drawn),15.3%

row,SMILES,inhibition
1,CC1(C)CC2CC(C)(CN2C(=O)CCCN2C(=O)c3ccccc3C2=O)C1 (stereo not drawn),53.6%
2,Cc1ccc2nc(-c3ccccc3)cc(C(=O)NCCCn3ccnc3)c2c1,63%
3,CCOc1cccc(-c2nn(-c3ccccc3)cc2/C=C(/C#N)C(=O)NCCCn2ccnc2)c1,28.6%
4,Cc1c(CCC(=O)NCCCn2ccnc2)c(=O)oc2c(C)c3occ(C(C)(C)C)c3cc12,76.5%
5,O=C(O)c1ccc(N/N=C/c2cn(-c3ccccc3)nc2-c2cccs2)cc1,55.5%
6,COc1ccc(/C(O)=C2/C(=O)C(=O)N(c3ccccn3)C2c2cccc(Cl)c2)cc1 (stereo not drawn),37.6%
7,O=C(NC1CC1)C1=C[C@H](c2csc3ccccc23)C[C@H](OCc2ccc(CO)cc2)O1,-0.201%
8,O=C(Nc1ccccc1C(=O)NCCCn1ccnc1)c1ccc(Cl)cc1Cl,53.8%
9,O=C(Nc1ccc(OCc2ccccc2)cc1)Nc1ccccc1C(=O)NCCCN1CCOCC1,37.1%
10,CSc1ccccc1C(=O)NCCS(=O)(=O)N1CCN(c2ccc(F)cc2)CC1,53.1%
11,C=CCn1c(SC2CCOC2=O)nc2scc(C3CC3)c2c1=O (stereo not drawn),51%
12,CN(C)CCOC(=O)Cc1ccc(Cl)cc1,22.7%
13,COc1ccc(OCC(=O)NC(=S)Nc2ccccc2F)cc1,12.5%
14,CN(Cc1ccccc1)C(=O)COC(=O)COc1ccc(C#N)cc1,44.2%
15,Cc1sc2nc(SCCN(C)C)n(-c3ccccc3)c(=O)c2c1-c1ccc(F)cc1,57.2%
16,CCCCOc1cccc(C(=O)NNC(=S)NC2CCCCC2)c1,49%
17,Oc1ccc(Oc2ncc(Cl)cc2Cl)cc1,41.6%
18,O=C(C[n+]1cccc2ccccc21)c1ccc(Cl)cc1,31.1%
19,CSCCC(NC(=O)c1ccccc1)C(=O)Nc1ccc(C)cc1 (stereo not drawn),-7.83%
20,CC(C)Cc1csc(NC(=O)c2ccc(Br)cc2)c1C(=O)O,35.9%
21,CC(C)c1c(C(=O)N/N=C/c2cccc(OCc3ccc(F)cc3)c2)nnn1-c1nonc1N,4.16%
22,CCCOP(=O)(c1ccc(N(C)C)cc1)C(O)c1ccc(Br)cc1 (stereo not drawn),-9.68%

row,SMILES,inhibition
1,O=C(NNS(=O)(=O)c1ccc([N+](=O)[O-])cc1)c1ccc2ccccc2c1O,36.4%
2,CCN1CCN(CC(=O)Nc2ccc(S(=O)(=O)N3C(C)CCCC3C)cc2)CC1 (stereo not drawn),76.4%
3,O=C(CCN1C(=O)/C(=C\c2cccc(Br)c2)SC1=S)NCCCN1CCOCC1,41.5%
4,S=c1nc(-c2ccco2)[nH][nH]1,44.5%
5,O=C(NC(=S)NNC(=O)[C@H]1C[C@@H]1c1ccccc1)c1cccc(F)c1,57.1%
6,CCN1CCN(c2cc(C)c3cc(NC(=S)N4CCC5(CC4)OCCO5)ccc3n2)CC1,61%
7,Cc1csc2c(N3CCN(C(=S)Nc4ccc(C(F)(F)F)cc4)CC3)ncnc12,36.7%
8,CCCN1CCN(C(=S)Nc2ccc3nc(N4CCN(CC)CC4)cc(C)c3c2)CC1,71.7%
9,O=c1c2c(C(F)(F)F)cc(C(F)(F)F)nc2[nH]n1-c1ccccc1,54.5%
10,CCN(CC)CCCN(C(=O)c1ccc(OC)cc1)c1nc(-c2ccc(OC)cc2)cs1,41.3%
11,CCCCCc1cc(=O)oc2c(C(CCN(CC)CC)c3cc(OC)c(OC)c(OC)c3)c(OC)cc(OC)c12 (stereo not drawn),36.1%
12,CSC(SC)=C(C#N)C(=O)c1ccccc1,94.9%
13,COc1cccc(C(=O)NN/C(C)=C/C(=O)C(F)(F)C(F)(F)C(F)(F)F)c1,43.2%
14,O=C1ON=C(c2ccccc2)/C1=C/c1ccco1,58.5%
15,CCc1ccc(S(=O)(=O)c2n[nH]n3c2nc(=O)c2ccccc23)cc1,40%
16,C/C(Cl)=C\Cn1c(O)c(N=O)c2ccccc21,51.9%
17,CC(NS(=O)(=O)OCC(Cl)(Cl)Cl)c1ccc(Br)cc1 (stereo not drawn),41.1%
18,O=S(=O)(c1ccc(F)c(F)c1)N1CCN(CCc2ccccc2)CC1,48.3%
19,COc1ccc(S(=O)(=O)N2CCN(CCc3ccccc3)CC2)c(OC)c1,50.7%
20,O=C1CCN(CCc2ccccc2)CCN1CCSc1ccccc1,41.9%

# From PubChem BioAssay AID504840 (Johns Hopkins Ion Channel Center, 2011)
